Laboratory results published in PubChem BioAssay AID1159580 (chemical genetic matrix, 2015).
Where “and” joins values, the source holds several entries; their conditions need not be identical. Identical values can stand only once. Out of some 5,500 compounds screened, about 2,000 (36%) were called active. Inconclusive results (about 18%) are left out. Cut-off read from the data, not from the text of the source: active = normalized growth mostly below about 0.91 (no sharp cut-off); inconclusive = no clear call, values can overlap the other calls; inactive = mostly above about 0.92. The list shows a part of the results.

Assay: chemical genetic growth profiling, strain panel (AID 1159580);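 note: tested at 20 µM; growth read once vehicle control cultures reached saturation at 30 °C; 1 = growth at the plate median or of vehicle wells; lower values mean less growth of the strain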
Conditions: S. cerevisiae deletion strains, growth OD

Measured: normalized growth

O=C1C[C@@H](c2ccc(O)cc2)Oc2cc(O)cc(O)c21
inactive: locus YAL013W, strain DEP1, hits give low values 1.02 | locus YAL021C, strain ccr4, hits give low values 0.987 | locus YAL026C, strain drs2, hits give low values 0.969 | locus YAL030W, strain snc1, hits give low values 0.953 | locus YBL061C, strain skt5, hits give low values 0.974 | locus YBR009C, strain hhf1, hits give low values 0.959 | locus YBR021W, strain FUR4, hits give low values 0.995 | locus YBR023C, strain chs3, hits give low values 0.955 | locus YBR171W, strain sec66, hits give low values 0.989 | locus YBR229C, strain ROT2, hits give low values 1.02 | locus YBR231C, strain swc5, hits give low values 0.972 | locus YBR279W, strain paf1, hits give low values 0.97 | locus YCL011C, strain gbp2, hits give low values 0.952 | locus YCL016C, strain dcc1, hits give low values 0.969 | locus YCL029C, strain bik1, hits give low values 1.03 | locus YCL061C, strain MRC1, hits give low values 0.979 | locus YCL069W, strain vba3, hits give low values 0.966 | locus YCR088W, strain abp1, hits give low values 0.955 | locus YDL005C, strain med2, hits give low values 0.978 | locus YDL035C, strain GPR1, hits give low values 1.01 | locus YDL040C, strain nat1, hits give low values 0.976 | locus YDL074C, strain BRE1, hits give low values 1.01 | locus YDL101C, strain DUN1, hits give low values 1.01 | locus YDL134C, strain PPH21, hits give low values 1.01 | locus YDL185W, strain tfp1, hits give low values 1.01 | locus YDL192W, strain arf1, hits give low values 1.01 | locus YDR001C, strain nth1, hits give low values 0.964 | locus YDR069C, strain doa4, hits give low values 0.944 | locus YDR101C, strain arx1, hits give low values 1.01 | locus YDR137W, strain rgp1, hits give low values 0.955 | locus YDR150W, strain NUM1, hits give low values 1.01 | locus YDR159W, strain sac3, hits give low values 0.942 | locus YDR162C, strain NBP2, hits give low values 1.01 | locus YDR195W, strain ref2 0.931 | locus YDR297W, strain sur2, hits give low values 0.97 | locus YDR318W, strain mcm21, hits give low values 1.01 | locus YDR334W, strain swr1, hits give low values 0.962 | locus YDR335W, strain msn5, hits give low values 0.979 | locus YDR388W, hits give low values 1.01 | locus YDR392W, strain spt3, hits give low values 0.862 | locus YDR502C, strain sam2, hits give low values 1.01 | locus YEL003W, strain gim4, hits give low values 0.977 | locus YEL037C, strain rad23, hits give low values 0.968 | locus YEL061C, strain CIN8 (second series), hits give low values 0.949 | locus YEL061C, strain CIN8, hits give low values 1.01 | locus YER015W, strain faa2, hits give low values 0.982 | locus YER016W, strain bim1, hits give low values 0.971 | locus YER110C, hits give low values 1.02 | locus YER111C, strain swi4, hits give low values 0.958 | locus YER155C, strain BEM2 (second series), hits give low values 0.875 | locus YER155C, strain BEM2, hits give low values 1.01 | locus YER167W, strain BCK2, hits give low values 1.01 | locus YFR010W, strain ubp6, hits give low values 0.924 | locus YGL078C, strain dbp3, hits give low values 1.02 | locus YGL086W, strain mad1, hits give low values 1.01 | locus YGL167C, strain pmr1, hits give low values 0.949 | locus YGL173C, strain kem1, hits give low values 0.969 | locus YGL227W, strain vid30, hits give low values 0.948 | locus YGL240W, strain doc1, hits give low values 0.944 | locus YGL248W, strain PDE1, hits give low values 1.01 | locus YGL253W, strain hxk2, hits give low values 0.983 | locus YGR078C, strain PAC10, hits give low values 1.01 | locus YGR135W, strain pre9, hits give low values 1 | locus YGR229C, strain SMI1, hits give low values 1.01 | locus YGR252W, strain gcn5, hits give low values 0.988 | locus YHR013C, strain ard1, hits give low values 0.933 | locus YHR027C, strain rpn1, hits give low values 0.971 | locus YHR030C, strain SLT2, hits give low values 1.01 and 0.975 | locus YHR079C, strain IRE1 (second series), hits give low values 1.01 | locus YHR079C, strain IRE1, hits give low values 0.977 | locus YHR094C, strain hxt1, hits give low values 1 | locus YHR129C, strain ARP1, hits give low values 1.01 | locus YHR142W, strain chs7, hits give low values 0.942 | locus YHR200W, strain rpn10, hits give low values 1.01 | locus YIL066C, strain RNR3, hits give low values 1.02 | locus YIL073C, strain SPO22, hits give low values 1.05 | locus YIL125W, strain kgd1, hits give low values 1.01 | locus YIR030C, strain dcg1, hits give low values 1.02 | locus YJL092W, strain hpr5, hits give low values 0.977 | locus YJL095W, strain BCK1 (second series), hits give low values 0.976 | locus YJL095W, strain BCK1, hits give low values 0.997 and 0.98 | locus YJL115W, strain asf1, hits give low values 0.964 | locus YJL129C, strain trk1, hits give low values 0.947 | locus YJL134W, strain LCB3, hits give low values 1.01 | locus YJL154C, strain vps35, hits give low values 0.967 | locus YJL164C, strain tpk1, hits give low values 0.97 | locus YJL166W, strain qcr8, hits give low values 0.968 | locus YJL168C, strain set2, hits give low values 1.02 | locus YJL187C, strain SWE1 (second series), hits give low values 1.02 | locus YJL187C, strain SWE1, hits give low values 0.965 | locus YJR043C, strain POL32, hits give low values 1.01 | locus YJR066W, strain TOR1, hits give low values 0.935
